Several values for one entry are separate records, joined by “and”; a condition that tells them apart may be missing. Equal values may be shown once. Inconclusive results are not listed. A structure can be active in one record and inactive in another. Activity calls are given as the source filed them. The calls were made as follows, unless noted: active = hit-call score of the fitted dose curve at least 0.9, where 1 is the maximum; inconclusive = response in the unintended direction; inactive = score below 0.9.
Tests used:
[1] = tested on: chicken Androgen Receptor (AR), gene 422165; experiment: ATG_chAR_XSP2: Attagene TRANS-FACTORIAL Multi-Species (XSP2) HepG2 Assay for chicken Androgen Receptor (AR) (AID 2283819);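 also: hits raise reporter mRNA above DMSO so potency is for activation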
Outline: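 Readout is reporter mRNA induction via RT-PCR/capillary electrophoresis after 24 h chemical exposure, positive direction relative to DMSO. Transiently transfected HepG2 express chimeric chicken AR–GAL4; AR stimulated by 3 nM 6-alpha-fluorotestosterone and 1.5 nM norgestrel.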

[2] = tested on: frog Estrogen Receptor (ER), gene 398734; experiment: ATG_frER1_XSP2: Attagene TRANS-FACTORIAL Multi-Species (XSP2) HepG2 Assay for frog Estrogen Receptor (ER) (AID 2283821);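 also: hits raise reporter mRNA above DMSO baseline so potency means agonist or activator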
Outline: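 Reporter mRNA induction, detected as fluorescence after RT-PCR and capillary electrophoresis, is the endpoint; activity is fitted upward against DMSO. Cells are human liver HepG2 carrying transfected NR-Gal4 chimeras with GAL4-UAS-driven reporters, harvested 24 h post-dosing.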

[3] = tested on: zebrafish Estrogen Receptor (ER2b), gene 317733; experiment: ATG_zfER2b_XSP2: Attagene TRANS-FACTORIAL Multi-Species (XSP2) HepG2 Assay for zebrafish Estrogen Receptor (ER2b) (AID 2283823);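 also: fitted upward as reporter gain over DMSO so potency reflects activation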
Outline: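 Cells used were HepG2, transiently transfected with chimeric nuclear receptor-Gal4 reporter units. After 24 h of chemical treatment, reporter transcripts were amplified by RT-PCR, labelled and sized by capillary electrophoresis, with induction analysed relative to DMSO.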

[4] = tested on: frog Androgen Receptor (AR), gene 399456; experiment: ATG_frAR_XSP2: Attagene TRANS-FACTORIAL Multi-Species (XSP2) HepG2 Assay for frog Androgen Receptor (AR) (AID 2283824);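 also: reporter mRNA from GAL4-UAS units driven by Xenopus AR-Gal4 chimera; actives raise reporter signal above DMSO so AC50 reflects agonist-like induction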
Outline: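 Reporter transcript induction, read by RT-PCR with fluorescent capillary electrophoresis, in human liver HepG2 cells carrying an exogenous Xenopus AR-Gal4 fusion and GAL4-driven reporters; chemical exposure 24 hours, activity scored upward against DMSO controls.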

[5] = tested on: zebrafish Androgen Receptor (AR), gene 100005148; experiment: ATG_zfAR_XSP2: Attagene TRANS-FACTORIAL Multi-Species (XSP2) HepG2 Assay for zebrafish Androgen Receptor (AR) (AID 2283825);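 also: hits raise reporter mRNA above DMSO so AC50 reflects agonist-type gain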
Outline: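 After 24 h compound exposure in medium with 3 nM 6-alpha-fluorotestosterone plus 1.5 nM norgestrel, HepG2 cells carrying zebrafish AR–GAL4 reporter constructs were assessed for reporter mRNA gain by RT-PCR and capillary electrophoresis.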

[6] = ATG_M_32_XSP2: Attagene TRANS-FACTORIAL Multi-Species (XSP2) HepG2 Assay for M19 Transcription Factor (Internal Marker) (AID 2283826)
Outline: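 Transfected HepG2 (multiplexed GAL4-UAS reporters), 24 h chemical exposure, 3 nM 6-alpha-fluorotestosterone + 1.5 nM norgestrel added. RNA → oligo(dT) RT → PCR → 6-FAM primer extension → HpaI cut → CE. Fitted upward vs DMSO.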

[7] = molecular target: Peroxisome proliferator-activated receptor gamma (Homo sapiens) (UniProt P37231); experiment: ATG_hPPARg_XSP2: Attagene TRANS-FACTORIAL Multi-Species (XSP2) HepG2 Assay for human Peroxisome Proliferator-activated Receptor gamma (PPARg) (AID 2283829);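 also: actives raise reporter mRNA above DMSO so AC50 reflects PPARg activation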
Peroxisome proliferator-activated receptor gamma (Homo sapiens), sequence (P37231 whole entry, looked up, the tested form may be a part): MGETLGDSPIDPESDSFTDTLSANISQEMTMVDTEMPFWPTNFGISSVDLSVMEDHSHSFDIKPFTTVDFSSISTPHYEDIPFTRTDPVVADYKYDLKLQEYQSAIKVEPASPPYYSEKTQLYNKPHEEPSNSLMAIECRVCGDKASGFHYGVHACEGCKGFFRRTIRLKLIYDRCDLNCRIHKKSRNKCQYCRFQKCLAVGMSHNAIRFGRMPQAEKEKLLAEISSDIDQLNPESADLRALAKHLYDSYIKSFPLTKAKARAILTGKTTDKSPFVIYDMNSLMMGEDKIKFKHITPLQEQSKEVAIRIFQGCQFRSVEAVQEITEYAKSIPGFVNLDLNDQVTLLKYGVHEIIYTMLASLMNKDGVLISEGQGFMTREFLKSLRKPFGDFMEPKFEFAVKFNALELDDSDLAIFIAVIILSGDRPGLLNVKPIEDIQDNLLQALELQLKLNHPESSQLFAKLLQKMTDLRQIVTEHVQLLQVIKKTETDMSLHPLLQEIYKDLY
Outline: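 After transfecting HepG2 with GAL4-UAS reporter constructs, cells are dosed for 24 h; total RNA is reverse-transcribed, PCR-amplified, FAM-labeled, HpaI-digested and resolved by capillary electrophoresis. Activity is measured as mRNA induction relative to DMSO.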

[8] = molecular target: mouse Peroxisome Proliferator-activated Receptor gamma (PPARg), Pparg (gene 19016) (UniProt P37238); experiment: ATG_mPPARg_XSP2: Attagene TRANS-FACTORIAL Multi-Species (XSP2) HepG2 Assay for mouse Peroxisome Proliferator-activated Receptor gamma (PPARg) (AID 2283830);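 also: hits are gains in reporter mRNA above DMSO so AC50 marks activation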
mouse Peroxisome Proliferator-activated Receptor gamma (PPARg), Pparg (gene 19016), sequence (P37238 whole entry, looked up, the tested form may be a part): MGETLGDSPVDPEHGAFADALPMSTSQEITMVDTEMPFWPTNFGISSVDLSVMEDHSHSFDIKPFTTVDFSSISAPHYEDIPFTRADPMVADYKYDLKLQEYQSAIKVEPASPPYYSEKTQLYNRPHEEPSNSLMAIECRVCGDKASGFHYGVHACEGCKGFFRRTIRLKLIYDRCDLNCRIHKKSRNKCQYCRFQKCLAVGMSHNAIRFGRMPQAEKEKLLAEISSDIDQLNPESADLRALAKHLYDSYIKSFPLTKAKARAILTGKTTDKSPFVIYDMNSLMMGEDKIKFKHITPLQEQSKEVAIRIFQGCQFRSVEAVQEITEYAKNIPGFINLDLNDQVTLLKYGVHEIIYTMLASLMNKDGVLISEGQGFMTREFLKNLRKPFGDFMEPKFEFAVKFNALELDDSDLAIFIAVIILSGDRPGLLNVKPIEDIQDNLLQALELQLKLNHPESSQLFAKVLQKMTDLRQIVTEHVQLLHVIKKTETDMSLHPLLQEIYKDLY
Outline: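 Multiplexed TRANS reporter readout: after 24 h chemical exposure of transfected HepG2 cells (with 3 nM 6-alpha-fluorotestosterone, 1.5 nM norgestrel present), RNA reverse-transcribed, amplified, 6-FAM-labelled and resolved by capillary electrophoresis; mouse PPARg-Gal4 induction scored against DMSO.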

[9] = tested on: zebrafish Peroxisome Proliferator-activated Receptor gamma (PPARg), gene 557037; experiment: ATG_zfPPARg_XSP2: Attagene TRANS-FACTORIAL Multi-Species (XSP2) HepG2 Assay for zebrafish Peroxisome Proliferator-activated Receptor gamma (PPARg) (AID 2283833);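 also: actives increase reporter signal over DMSO so AC50 reflects activation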
Outline: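 Multi-species TRANS format in HepG2, 24 h dosing; medium also contained 3 nM 6-alpha-fluorotestosterone and 1.5 nM norgestrel to stimulate androgen receptor. Zebrafish PPARg-GAL4 induced reporter mRNA was measured by RT-PCR/capillary electrophoresis.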

[10] = tested on: turtle Thyroid Hormone Receptor, alpha (TRa), gene 101949057; experiment: ATG_trTRa_XSP2: Attagene TRANS-FACTORIAL Multi-Species (XSP1) HepG2 Assay for turtle Thyroid Hormone Receptor, alpha (TRa) (AID 2283834);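 also: hits raise reporter mRNA over the DMSO baseline so AC50 marks activators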
Outline: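 Transfection of HepG2 with multiple reporter transcription units, then chemical dosing for 24 h. Total RNA was reverse-transcribed, reporter sequences PCR-amplified and FAM-labelled, then sized by capillary electrophoresis. DMSO served as baseline.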

[11] = ATG_M_61_XSP2: Attagene TRANS-FACTORIAL Multi-Species (XSP2) HepG2 Assay for M61 Transcription Factor (Internal Marker) (AID 2283835; active = hit-call score of the fitted dose curve at least 0.9, where 1 is the maximum; inactive = score below 0.9;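 also: reporter mRNA of an internal background marker read by RT-PCR and capillary electrophoresis; active means a rise in signal above the DMSO baseline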)
Outline: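 Transient MRTU transfection of human HepG2; 24 h chemical dosing with 3 nM 6-alpha-fluorotestosterone + 1.5 nM norgestrel added for AR stimulation. RNA isolated, RT, PCR, FAM-labelled, HpaI cut, CE read. Positive direction vs DMSO.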

[12] = molecular target: human Thyroid hormone Receptor alpha (TRa), THRA (gene 7067) (UniProt P10827); experiment: ATG_hTRa_XSP2: Attagene TRANS-FACTORIAL Multi-Species (XSP2) HepG2 Assay for human Thyroid hormone Receptor alpha (TRa) (AID 2283838)
human Thyroid hormone Receptor alpha (TRa), THRA (gene 7067), sequence (P10827 whole entry, looked up, the tested form may be a part): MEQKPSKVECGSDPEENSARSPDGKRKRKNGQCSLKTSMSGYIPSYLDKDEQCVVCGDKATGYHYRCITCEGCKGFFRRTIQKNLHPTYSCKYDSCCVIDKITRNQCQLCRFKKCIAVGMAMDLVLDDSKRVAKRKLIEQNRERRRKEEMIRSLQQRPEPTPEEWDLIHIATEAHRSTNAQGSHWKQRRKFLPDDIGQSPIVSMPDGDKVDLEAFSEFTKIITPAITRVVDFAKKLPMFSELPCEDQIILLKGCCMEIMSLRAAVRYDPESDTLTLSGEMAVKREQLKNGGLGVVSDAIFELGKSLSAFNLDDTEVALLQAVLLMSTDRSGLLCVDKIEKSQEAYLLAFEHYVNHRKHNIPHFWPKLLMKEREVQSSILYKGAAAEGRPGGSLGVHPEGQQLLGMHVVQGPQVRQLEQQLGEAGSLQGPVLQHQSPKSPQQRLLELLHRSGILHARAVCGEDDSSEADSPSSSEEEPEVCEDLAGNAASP
Outline: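 Gain-of-signal in reporter mRNA, relative to DMSO, after 24 h dosing of transfected HepG2; quantitation by RT-PCR fragment analysis on capillary electrophoresis.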

[13] = molecular target: frog Thyroid hormone Receptor alpha (TRa), thra-a (gene 397942) (UniProt P15204); experiment: ATG_frTRa_XSP2: Attagene TRANS-FACTORIAL Multi-Species (XSP2) HepG2 Assay for frog Thyroid hormone Receptor alpha (TRa) (AID 2283839)
frog Thyroid hormone Receptor alpha (TRa), thra-a (gene 397942), sequence (P15204 whole entry, looked up, the tested form may be a part): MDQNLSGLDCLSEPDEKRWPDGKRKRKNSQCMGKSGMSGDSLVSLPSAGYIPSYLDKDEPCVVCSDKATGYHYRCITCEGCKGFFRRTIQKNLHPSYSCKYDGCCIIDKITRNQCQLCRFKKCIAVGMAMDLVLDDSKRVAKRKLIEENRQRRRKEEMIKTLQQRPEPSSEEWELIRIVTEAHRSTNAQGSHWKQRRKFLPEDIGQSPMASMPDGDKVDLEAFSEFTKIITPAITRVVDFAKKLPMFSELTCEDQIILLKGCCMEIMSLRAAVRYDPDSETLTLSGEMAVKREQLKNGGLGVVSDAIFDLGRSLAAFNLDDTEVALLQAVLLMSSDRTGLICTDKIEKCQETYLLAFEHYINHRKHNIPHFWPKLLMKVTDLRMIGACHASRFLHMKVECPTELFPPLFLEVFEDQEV
Outline: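 Transfect HepG2 with multiple reporter units (GAL4-UAS), dose chemical, incubate 24 h. Isolate RNA, reverse-transcribe, PCR-amplify reporter, label with 6-FAM by primer extension, digest with HpaI, run capillary electrophoresis; induction scored against DMSO.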

[14] = tested on: frog Estrogen Receptor (ER2), gene 100174814; experiment: ATG_frER2_XSP2: Attagene TRANS-FACTORIAL Multi-Species (XSP2) HepG2 Assay for frog Estrogen Receptor (ER2) (AID 2283828)
Outline: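 Cells were transfected with reporter constructs under GAL4-UAS control, dosed with chemicals for 24 h, then lysed for RNA; the frog ER2-driven reporter mRNA was quantified by capillary electrophoresis of labeled PCR fragments, with activity fitted upward from DMSO.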

[15] = ATG_XTT_Cytotoxicity_XSP2: Cytotoxicity Assessment in the Attagene TRANS-FACTORIAL Multi-Species (XSP2) HepG2 Assay (AID 2283837)
Outline: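 XTT-based cell number read-out in human HepG2 liver cells carrying transfected reporter units, measured 24 h after chemical dosing. Activity is signal loss versus DMSO baseline.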

[16] = tested on: Sodium/Iodide Symporter (NIS), SLC5A5 (gene 6528); experiment: CPHEA_Stoker_NIS_Inhibition_RAIU: CPHEA's Radioactive Iodide Uptake (RAIU) Assay for Sodium/Iodide Symporter (NIS) Inhibition, Stoker and Laws Labs (AID 2283841)
Outline: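 hNIS-HEK293T-EPA cells incubated 2 h at room temperature with compound (0.001–100 uM, 0.5% DMSO) and 329 pM final 125I in HBSS/10 mM HEPES, pH 7.4. Intracellular 125I counted; normalised to DMSO maximal uptake, triplicate, three biological replicates.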

[17] = CPHEA_Stoker_NIS_Cytotoxicity: Cytotoxicity Assessment for CPHEA's Radioactive Iodide Uptake (RAIU) Assay for Sodium/Iodide Symporter (NIS) Inhibition, Stoker and Laws Labs (AID 2283897);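 as to AC50: active means loss of ATP signal versus DMSO meaning cytotoxicity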
Outline: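 hNIS-HEK293T-EPA cells, human NIS expressed in HEK293T, treated 2 h with chemicals (0.001–100 uM, 0.5% final DMSO). ATP content read by CellTiter-Glo luminescence; loss of signal analysed relative to DMSO.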

[18] = CEETOX_H295R_OHPREG_noMTC: CeeTox H295R High-throughput Steroidogenesis Assay for OH-Pregnenolone (OHPREG), maximum tolerated concentration (MTC) filtered results only (AID 2283912; active = hit-call score of the fitted dose curve at least 0.9, where 1 is the maximum; inactive = score below 0.9); conditions: actives raise or lower the signal
Outline: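 H295R; 10 uM forskolin 48 h pre-stim; test cpd in DMSO (0.1% final) 48 h; media MTBE-extracted, HPLC-MS/MS for OH-pregnenolone; bidirectional fit vs DMSO; no MTC (MTT) filtering.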

[19] = molecular target: Nuclear receptor subfamily 1 group I member 2 (Mus musculus) (UniProt O54915); experiment: ATG_mPXR_XSP2: Attagene TRANS-FACTORIAL Multi-Species (XSP1) HepG2 Assay for mouse Pregnane X Receptor (PXR) (AID 2283831)
Nuclear receptor subfamily 1 group I member 2 (Mus musculus), sequence (O54915 whole entry, looked up, the tested form may be a part): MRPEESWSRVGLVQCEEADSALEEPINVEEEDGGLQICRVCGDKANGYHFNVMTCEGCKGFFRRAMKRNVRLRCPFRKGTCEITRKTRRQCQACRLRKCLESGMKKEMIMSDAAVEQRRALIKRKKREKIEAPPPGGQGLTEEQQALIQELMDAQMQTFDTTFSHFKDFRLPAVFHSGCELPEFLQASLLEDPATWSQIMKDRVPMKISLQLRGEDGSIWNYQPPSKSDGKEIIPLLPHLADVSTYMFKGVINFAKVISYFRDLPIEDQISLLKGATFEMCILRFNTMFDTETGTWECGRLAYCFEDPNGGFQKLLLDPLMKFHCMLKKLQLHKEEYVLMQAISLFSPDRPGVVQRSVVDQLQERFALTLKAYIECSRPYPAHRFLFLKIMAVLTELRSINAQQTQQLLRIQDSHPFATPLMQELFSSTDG
Outline: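 Reporter transcripts were quantified by RT-PCR, FAM primer extension, HpaI digestion and capillary electrophoresis after 24 h of chemical exposure in transiently transfected HepG2 cells carrying chimeric receptor-GAL4 constructs; DMSO served as baseline.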

Measured: AC50

C[C@]12CCC(=O)C[C@@H]1CC[C@@H]1[C@@H]2CC[C@]2(C)[C@@H](O)CC[C@@H]12
active: [1] 0.198 µM | [4] 0.0457 µM
not listed: [14] | [15] | [16] | [17] | [18] | [19]
inactive: all other assays above

C[C@H]1CCCC(=O)CCC/C=C/c2cc(O)cc(O)c2C(=O)O1
inactive: [1] | [14] | [7] | [8] | [9] | [10] | [11] | [15] | [12] | [16] | [18]
active: [2] 7.04 nM and 6.82 nM | [3] 27.1 nM and 8.37 nM | [14] 0.00566 µM | [17] 83.8 µM

CCC[CH2][Sn]([CH2]CCC)([CH2]CCC)[O]C(=O)c1ccccc1
active: [16] 1.4 µM | [17] 9.05 µM

O=C(O)CCC(F)(C(F)(F)F)C(F)(F)F
inactive: [16]

CC1(C)CCC(Cc2ccc(Cl)cc2)C1(O)Cn1cncn1 (stereo not drawn)
active: [3] 27.5 µM | [14] 26 µM | [8] 70.1 µM | [19] 2.82 µM
not listed: [1] | [4] | [5] | [13] | [15] | [18]
inactive: all other assays above

CC(C)(C)c1cc(O)ccc1O
active: [2] 15.6 µM | [3] 55.2 µM | [14] 46.8 µM | [8] 70.6 µM
not listed: [5] | [7] | [15] | [16] | [17] | [18]
inactive: all other assays above

O=S(=O)(c1ccc(Cl)cc1)c1ccc(Cl)cc1
inactive: [2] | [14] | [9] | [10] | [11] | [15] | [12] | [13] | [17]
active: [2] 26.4 µM | [3] 100 µM and 27.1 µM | [14] 28 µM | [7] 11.4 µM and 6.91 µM | [8] 16.3 µM and 26.8 µM | [19] 4.34 µM and 2.83 µM | [16] 9.92 µM

O=[N+]([O-])c1ccc(O)c([N+](=O)[O-])c1
inactive: [16] | [17]

CC(C)(C)CC(C)(C)c1ccc(O)cc1
inactive: [19] | [10] | [11] | [13] | [16] | [17]
active: [2] 3.4 µM | [3] 5.17 µM | [14] 4.83 µM

O=C1C2(Cl)C3(Cl)C4(Cl)C(Cl)(Cl)C5(Cl)C3(Cl)C1(Cl)C5(Cl)C24Cl (stereo not drawn)
active: [3] 4.05 µM
not listed: [1] | [4] | [5] | [15] | [18] | [19]
inactive: all other assays above

Clc1ccc(COC(Cn2ccnc2)c2ccc(Cl)cc2Cl)cc1 (stereo not drawn)
active: [16] 11.7 µM | [17] 72.6 µM

CC12CC1(C)C(=O)N(c1cc(Cl)cc(Cl)c1)C2=O (stereo not drawn)
active: [3] 29.8 µM | [14] 100 µM | [19] 8.41 µM and 6.41 µM
inactive: [2] | [3] | [6] | [14] | [7] | [8] | [9] | [10] | [11] | [12] | [13]

From PubChem BioAssay (EPA / NIEHS)
